Measurements: PubChem BioAssay (NCI)
Compounds without any hit were thinned out: in the full panel of roughly 83,000, 20% have a hit.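 Treatment: one concentration, 48 hours, 96-well format. Scoring: percent growth, with anything below 10 considered active.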 A number with no mark means an inactive call. Calls of active or inactive are those of the source.

How the values were obtained:
Assay in all cases: NCI-60 one-dose screen, 48 h (100 = growth as untreated, 0 = no growth, -100 = all killed)
Conditions in all cases: 10 µM
HCT-15 colon = test system: HCT-15 colon
HT29 colon = test system: HT29 colon
SNB-75 CNS = test system: SNB-75 CNS
SNB-19 CNS = test system: SNB-19 CNS
U251 CNS = test system: U251 CNS
PC-3 prostate = test system: PC-3 prostate
SK-MEL-5 melanoma = test system: SK-MEL-5 melanoma
UACC-62 melanoma = test system: UACC-62 melanoma
LOX IMVI melanoma = test system: LOX IMVI melanoma
SK-MEL-28 melanoma = test system: SK-MEL-28 melanoma

Compound	growth (HCT-15 colon)	growth (HT29 colon)	growth (SNB-75 CNS)	growth (SNB-19 CNS)	growth (U251 CNS)	growth (PC-3 prostate)	growth (SK-MEL-5 melanoma)	growth (UACC-62 melanoma)	growth (LOX IMVI melanoma)	growth (SK-MEL-28 melanoma)
COc1cccc(-c2ccc(/C=N/NC(=O)c3[nH]c4ccc(Br)cc4c3-c3ccccc3)o2)c1	1.34% (active)	-9.03% (active)	31%	40.3%	7.57% (active)	20.2%	-0.615% (active)	28.8%	12.3%	42.5%
CC(C)(C)c1ccc(NCc2cn(-c3ccc(C(=O)O)cc3)nc2-c2ccc(C#N)cc2)cc1	-54.6% (active)	3.73% (active)	59.1%	24.6%	22.8%	20.6%	7.94% (active)	8.63% (active)	23.5%	28.1%
COc1cc(/C=C/C(=O)c2ccc(S(=O)(=O)NCCNc3nc(Nc4ccc(F)cc4)nc(N(C)C)n3)cc2)cc(OC)c1OC	-65.9% (active)	-56.7% (active)	88.2%	15.6%	-81.2% (active)	9.45% (active)	32.4%	34.2%	-100% (active)	18%
CC1=C(C(=O)OC(C)C)C(c2ccc(O)cc2)NC(=S)N1 (stereo not given)	102%	108%	217%	101%	102%	94.7%	106%	93.4%	94.4%	109%
O=C(c1ccc([N+](=O)[O-])c([N+](=O)[O-])c1O)n1[nH]c(=O)c2ccccc2c1=O	39.1%	66.7%	93.5%	72.9%	61.1%	74.1%	77.8%	60.3%	56.6%	92.7%
Cc1ccc(/C=C/C(=O)c2ccc(NC(=O)CSc3nnc(-c4c[nH]c5ccccc45)n3-c3ccccc3)cc2)c(C)c1	51.4%	65.5%	92.6%	72.2%	13.1%	48.6%	88.3%	72.8%	13.3%	80.9%
COc1ccc2[nH]c(=O)c(CSc3cccc(N)c3)cc2c1	48.2%	75.4%	82.7%	70.4%	70.1%	69.2%	6.41% (active)	16.5%	16.1%	69.6%
Cc1ccc(/C=C(\C#N)n2nnc3c(F)cccc32)cc1	12.2%	2.75% (active)	17.9%	23.6%	-26.1% (active)	24.7%	-23.5% (active)	36.8%	-9.47% (active)	28.8%
O=C1Nc2cc(Cl)ccc2/C1=C/c1cccc(OCc2ccccc2)c1	-24.8% (active)	-43.8% (active)	16.8%	0.636% (active)	-64.6% (active)	6.84% (active)	-98% (active)	-32.6% (active)	-82.6% (active)	4.09% (active)
CN1C(=O)/C(=C/c2nccs2)SC1=S	68.8%	99.4%	66.4%	90.5%	90.7%	109%	96.6%	79%	62.7%	95.8%
CC1(c2ccccc2)NC(=O)N(CC(=O)Nc2ccc(C(=O)/C=C/c3ccc(Cl)cc3)cc2)C1=O (stereo not given)	-61.4% (active)	-46.9% (active)	37.5%	30.9%	-71.7% (active)	9.23% (active)	-60.9% (active)	1.17% (active)	-100% (active)	15.8%
COc1ccccc1[C@H]1C(C(=O)c2ccc(O)cc2)C2(N[C@@H]1c1ccccc1)C(=O)Nc1ccc(Br)cc12 (stereo not given in full)	34.4%	-9.98% (active)	41%	49.3%	26.1%	23.2%	26.4%	38.1%	-39.3% (active)	60%
COc1cc2c3c(n(CCCNCCO)c(=O)c2cc1OC)-c1nc2c(cc1C3=O)OCO2	48.5%	5.98% (active)	18.8%	13.7%	12.4%	27.1%	30.4%	1.57% (active)	-90.8% (active)	72.2%
O=C(c1ccc(-n2c(=O)[nH]c3ccccc3c2=O)cc1)N1CCOCC1	99.2%	114%	80.9%	95.5%	105%	103%	107%	92.9%	104%	108%
CC[C@@]1(O)C(=O)OCc2c1cc1n(c2=O)Cc2c-1nc1cc(F)c(C)c3c1c2[C@@H](N)CC3	5.44% (active)	-11.1% (active)	-26.1% (active)	1.87% (active)	-42.1% (active)	22.5%	-78.4% (active)	-78.1% (active)	-74.2% (active)	-15.7% (active)
COc1ccc2[nH]c(=O)c(CSc3nccc(-c4ccc(Cl)cc4)n3)cc2c1	36.3%	33.9%	-11.5% (active)	40.5%	13%	29.3%	44.8%	37.9%	27.9%	45.3%
N#Cc1ccc(NC(=O)CSc2ccc(-c3ccc(Br)cc3)nn2)cc1	72.7%	84.1%	76%	64%	87.7%	58.6%	4.86% (active)	29.9%	52.8%	62.4%
Nc1nc(Nc2ccc(Cl)cc2)n(Cc2cccc(Br)c2)n1	-52.7% (active)	11.4%	-23.9% (active)	-12.3% (active)	-12.4% (active)	0.572% (active)	-100% (active)	-82.3% (active)	-84.6% (active)	-61.1% (active)
CC(=O)c1ccc(Nc2nc(SC(C)C)nc(-c3ccccc3)c2C#N)cc1	48.7%	48.1%	42.3%	-20% (active)	10.2%	71.9%	38.1%	77.9%	0.768% (active)	31.3%
Cn1cc(/C=N/Nc2ccnc3cc(Cl)ccc23)c2ccccc21	-92.2% (active)	-40.1% (active)	-85.8% (active)	-79.8% (active)	-49.8% (active)	-51.5% (active)	-98.2% (active)	-66.1% (active)	-83.7% (active)	-89.6% (active)
COc1ccc(N(C)c2cc(C#N)nc3ccccc23)cc1/C=C/C(=O)NO	-59.4% (active)	-19.5% (active)	-24.6% (active)	-44.5% (active)	-51% (active)	-9.99% (active)	-67.5% (active)	-72.2% (active)	-97.6% (active)	-73.8% (active)
Brc1ccc(/C=C/c2n(Cc3ccc4ccccc4c3)c3ccccc3[n+]2Cc2ccc3ccccc3c2)cc1	7.22% (active)	-87% (active)	-84.3% (active)	-45.9% (active)	-88.9% (active)	-79.1% (active)	-99.2% (active)	-81.9% (active)	-100% (active)	-93.1% (active)
N#Cc1c(Cl)nc(SCc2ccc(F)cc2)nc1-c1ccc(F)cc1	87%	66.6%	123%	98%	92.8%	91.1%	86.2%	86%	90.2%	104%
COc1cc2c3c(n(CCCNC(C)C)c(=O)c2cc1OC)-c1nc2c(cc1C3=O)OCO2	-87.9% (active)	-65.4% (active)	78.6%	33.2%	-76.3% (active)	-66.1% (active)	54.4%	22%	-97.3% (active)	49.2%
O=C(CNc1nc(-c2ccccc2)cs1)Nc1cccc([N+](=O)[O-])c1	-79.4% (active)	-61.6% (active)	-36.5% (active)	-88.1% (active)	-62.6% (active)	-18.5% (active)	-100% (active)	-84% (active)	-100% (active)	-84.9% (active)
